Measurements from the supplement of paper PMC13380429.

Experiments:
[1] = test system: Vero E6 infected with SARS-CoV-2; test: morphology score (similarity to uninfected cells); higher = more like uninfected cells; details: 24 h
[2] = test system: Vero E6 infected with SARS-CoV-2; test: SARS-CoV-2 infection rate relative to infected DMSO; higher = more infection, active = 60 or less; details: 24 h

Row | SMILES | morphology score [1] | SARS-CoV-2 infection rate [2]
1 | C=CC[C@]1(O)CC[C@H]2[C@@H]3CCC4=CCCC[C@@H]4[C@H]3CC[C@@]21C [allylestrenol] (10 µM) | 0.0416 | 92.5% (inactive)
2 | C[C@@H]1C[C@H]2[C@@H]3C[C@H](F)C4=CC(=O)C=C[C@]4(C)[C@@]3(F)[C@@H](O)C[C@]2(C)[C@@]1(O)C(=O)COC(=O)C(C)(C)C [flumethasone-pivalate] (10 µM) | 0.324 | 80% (inactive)
3 | CC(=O)/N=c1/[nH]c(C)c(-c2ccc(Cl)c(S(=O)(=O)NCCO)c2)s1 (0.833333 µM) | 0.335 | 104% (inactive)
4 | Cn1nc(C(C)(C)C)cc1C(=O)N[C@@H](Cc1cccc(Cl)c1)C(=O)NCC#N [cathepsin-inhibitor-1] (10 µM) | 0.186 | 97.5% (inactive)
5 | COc1cc2c(=O)c(-c3ccc(O)cc3)coc2cc1O [glycitein] (10 µM) | 0.00478 | 110% (inactive)
6 | COc1ccc(OC)c(CN(C(C)=O)c2cc(F)ccc2Oc2ccccc2)c1 (10 µM) | 0.0987 | 95% (inactive)
7 | Nc1cc(F)ccc1NC(=O)/C=C/c1cnn(C/C=C/c2ccccc2)c1 (0.833333 µM) | -0.0979 | 109% (inactive)
8 | O=c1[nH]c(CCl)nc2sc3c(c12)CCCC3 (10 µM) | 0.193 | 104% (inactive)
9 | NS(=O)(=O)c1cc2c(cc1Cl)NC(C(Cl)Cl)NS2(=O)=O (stereo unspecified) [trichlormethiazide] (10 µM) | 0.0616 | 100% (inactive)
10 | NCC1(CC(=O)O)CCCCC1 [gabapentin] (10 µM) | -0.108 | 109% (inactive)
11 | NCCNc1ccc(NCCN)c2c1C(=O)c1ccncc1C2=O [pixantrone] (10 µM) | 0.328 | 71% (inactive)
12 | CN1CCN(CC/C=C2/c3ccccc3Sc3ccc(S(=O)(=O)N(C)C)cc32)CC1 [thiothixene] (10 µM) | 0.381 | 80.5% (inactive)
13 | CC1(C)CCC(C)(C)c2cc(C(=O)Nc3ccc(C(=O)O)cc3)ccc21 (10 µM) | -0.326 | 112% (inactive)
14 | CCn1c(-c2nonc2N)nc2cncc(C(=O)N3CC[C@H](N)C3)c21 (0.833333 µM) | 0.488 | 87% (inactive)
15 | Fc1ccccc1CNCc1ccc(-c2ccnc3[nH]ccc23)cc1 (10 µM) | -0.0487 | 116% (inactive)
16 | CO[C@@H](C)Cn1c(=O)n(C)c2cnc3ccc(-c4cncc(C(C)(C)O)c4)cc3c21 (10 µM) | -0.000833 | 112% (inactive)
17 | Brc1ccc(NC2C3CC4CC(C3)CC2C4)cc1 (stereo unspecified) [bromantan] (10 µM) | -0.111 | 99.5% (inactive)
18 | CC(C)[C@@]1(NC(=O)[C@@H]2C[C@@H]3c4cccc5[nH]cc(c45)C[C@H]3N(C)C2)O[C@@]2(O)[C@@H]3CCCN3C(=O)[C@H](Cc3ccccc3)N2C1=O [dihydroergocristine] (10 µM) | -0.123 | 117% (inactive)
19 | CC(C)N(C[C@H]1O[C@@H](n2cnc3c(N)ncnc32)[C@H](O)[C@@H]1O)[C@H]1C[C@@H](CCc2nc3cc(C(C)(C)C)ccc3[nH]2)C1 (10 µM) | 0.122 | 110% (inactive)
20 | C#Cc1cnc2nc(O)n(C(CC)CC)c2n1 [tirasemtiv] (10 µM) | -0.109 | 104% (inactive)
21 | Cc1c(Cl)cccc1S(=O)(=O)Nc1nc(NCCc2ccccc2)nc2c1CN(Cc1ccccc1)CC2 (10 µM) | 0.104 | 94.5% (inactive)
22 | Cn1c(=O)[nH]c2ncn(C)c2c1=O [paraxanthine] (10 µM) | 0.141 | 110% (inactive)
23 | O=C(O)Cn1nnc(-c2cc(N3CCC(Oc4cc(F)ccc4Br)CC3)no2)n1 (10 µM) | 0.00994 | 104% (inactive)
24 | COC(F)(F)C(Cl)Cl [methoxyflurane] (10 µM) | 0.106 | 100% (inactive)
25 | COc1cc(N)c(Cl)cc1C(=O)N[C@@H]1CCN(CCCOc2ccc(F)cc2)C[C@@H]1OC (racemic) [cisapride] (10 µM) | -0.0266 | 112% (inactive)
26 | Clc1ccc(N/N=C(\c2ccccc2)c2ccccn2)nc1 (10 µM) | 0.0534 | 103% (inactive)
27 | O=c1c2ccccc2nc2n1CCc1c-2[nH]c2ccccc12 [rutaecarpine] (10 µM) | 0.246 | 105% (inactive)
28 | CN(C)Cc1cccc(N/C(=C2\C(=O)Nc3cc(C(N)=O)ccc32)c2ccccc2)c1 (10 µM) | -0.132 | 120% (inactive)
